Test results taken from PubChem BioAssay AID1159580 (chemical genetic matrix, 2015).
Values joined by “and” are separate entries in the source; they are usually repeats but may differ in a detail not shown here. Equal entries are not always repeated. Hit rate of the full screen: of about 5,500 compounds, about 2,000 (36%) were called active. Roughly 18% stayed inconclusive and do not appear here. Rule as the data show it: active = normalized growth mostly below about 0.91 (no sharp cut-off); inconclusive = no clear call, values can overlap the other calls; inactive = mostly above about 0.92. The list shows a part of the results.

Test: chemical genetic growth profiling, strain panel (AID 1159580);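 also: tested at 20 µM; growth read once vehicle control cultures reached saturation at 30 °C; 1 = growth at the plate median or of vehicle wells; lower values mean less growth of the strain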
Conditions: S. cerevisiae deletion strains, growth OD

Measured: normalized growth

CN(C)C(=O)Oc1cccc([N+](C)(C)C)c1
inactive: locus YAL021C, strain ccr4, hits give low values 0.987 | locus YAL026C, strain drs2, hits give low values 1 | locus YAL030W, strain snc1, hits give low values 1 | locus YAL040C, strain CLN3, hits give low values 1 | locus YBL061C, strain skt5, hits give low values 1.01 | locus YBR009C, strain hhf1, hits give low values 1 | locus YBR021W, strain FUR4, hits give low values 0.992 | locus YBR023C, strain chs3, hits give low values 0.988 | locus YBR171W, strain sec66, hits give low values 0.992 | locus YBR229C, strain ROT2, hits give low values 0.985 | locus YBR231C, strain swc5, hits give low values 0.988 | locus YBR279W, strain paf1, hits give low values 1 | locus YCL011C, strain gbp2, hits give low values 0.996 | locus YCL016C, strain dcc1, hits give low values 0.992 | locus YCL029C, strain bik1, hits give low values 0.978 | locus YCL061C, strain MRC1 (second series), hits give low values 1 | locus YCL061C, strain MRC1, hits give low values 0.996 | locus YCL069W, strain vba3, hits give low values 1 | locus YCR088W, strain abp1, hits give low values 0.99 | locus YDL005C, strain med2, hits give low values 0.983 | locus YDL035C, strain GPR1, hits give low values 0.997 | locus YDL040C, strain nat1, hits give low values 0.992 | locus YDL074C, strain BRE1, hits give low values 1.05 | locus YDL101C, strain DUN1, hits give low values 0.986 | locus YDL134C, strain PPH21, hits give low values 0.987 | locus YDL185W, strain tfp1, hits give low values 0.98 | locus YDL192W, strain arf1, hits give low values 0.98 | locus YDR001C, strain nth1, hits give low values 0.998 | locus YDR069C, strain doa4, hits give low values 0.978 | locus YDR101C, strain arx1, hits give low values 0.977 | locus YDR137W, strain rgp1, hits give low values 1.01 | locus YDR150W, strain NUM1, hits give low values 1 | locus YDR159W, strain sac3, hits give low values 0.978 | locus YDR162C, strain NBP2, hits give low values 0.999 | locus YDR195W, strain ref2 1.01 | locus YDR297W, strain sur2, hits give low values 0.996 | locus YDR318W, strain mcm21, hits give low values 0.98 | locus YDR334W, strain swr1, hits give low values 1 | locus YDR335W, strain msn5, hits give low values 1.01 | locus YDR363W, strain ESC2, hits give low values 1.04 | locus YDR388W, hits give low values 0.986 | locus YDR392W, strain spt3, hits give low values 0.996 | locus YDR502C, strain sam2, hits give low values 0.977 | locus YEL003W, strain gim4, hits give low values 1.01 | locus YEL037C, strain rad23, hits give low values 0.998 | locus YEL061C, strain CIN8 (second series), hits give low values 1 | locus YEL061C, strain CIN8, hits give low values 0.994 | locus YER002W, strain NOP16, hits give low values 1.01 | locus YER015W, strain faa2, hits give low values 1 | locus YER016W, strain bim1, hits give low values 1.01 | locus YER110C, hits give low values 0.991 | locus YER111C, strain swi4, hits give low values 1.02 | locus YER155C, strain BEM2 (second series), hits give low values 1.01 | locus YER155C, strain BEM2, hits give low values 0.974 | locus YER167W, strain BCK2, hits give low values 0.987 | locus YFR010W, strain ubp6, hits give low values 0.996 | locus YGL078C, strain dbp3, hits give low values 0.983 | locus YGL086W, strain mad1, hits give low values 0.997 | locus YGL167C, strain pmr1, hits give low values 1.07 | locus YGL173C, strain kem1, hits give low values 1.01 | locus YGL227W, strain vid30, hits give low values 0.992 | locus YGL240W, strain doc1, hits give low values 0.986 | locus YGL248W, strain PDE1, hits give low values 0.993 | locus YGL253W, strain hxk2, hits give low values 1.01 | locus YGR135W, strain pre9, hits give low values 0.981 | locus YGR229C, strain SMI1, hits give low values 1.02 and 1.01 | locus YGR252W, strain gcn5, hits give low values 1.06 | locus YHR013C, strain ard1, hits give low values 1.02 | locus YHR027C, strain rpn1, hits give low values 0.99 | locus YHR030C, strain SLT2, hits give low values 0.992 and 0.979 | locus YHR079C, strain IRE1 (second series), hits give low values 0.979 | locus YHR079C, strain IRE1, hits give low values 0.961 | locus YHR094C, strain hxt1, hits give low values 0.989 | locus YHR129C, strain ARP1, hits give low values 0.989 | locus YHR142W, strain chs7, hits give low values 1.03 | locus YHR200W, strain rpn10, hits give low values 0.981 | locus YIL066C, strain RNR3, hits give low values 0.996 | locus YIL073C, strain SPO22, hits give low values 0.965 | locus YIL125W, strain kgd1, hits give low values 0.998 | locus YIR030C, strain dcg1, hits give low values 0.983 | locus YJL092W, strain hpr5, hits give low values 0.996 | locus YJL095W, strain BCK1 (second series), hits give low values 0.996 | locus YJL095W, strain BCK1, hits give low values 1.01 and 0.988 | locus YJL115W, strain asf1, hits give low values 1 | locus YJL129C, strain trk1, hits give low values 0.987 | locus YJL134W, strain LCB3, hits give low values 0.986 | locus YJL154C, strain vps35, hits give low values 1.01 | locus YJL164C, strain tpk1, hits give low values 1.01 | locus YJL166W, strain qcr8, hits give low values 0.999 | locus YJL168C, strain set2, hits give low values 0.988 | locus YJL187C, strain SWE1 (second series), hits give low values 0.987 | locus YJL187C, strain SWE1, hits give low values 0.992 | locus YJR043C, strain POL32, hits give low values 1.02 | locus YJR066W, strain TOR1, hits give low values 0.947
